According to PubChem BioAssay (NCATS):
Inconclusive results are not listed. Where a call stands in place of a potency, no number is given. Active and inactive are the calls of the source. Calls come from the whole dose curve; as a rule, active = well fitted inhibition curve with a large enough effect; inconclusive = small, poorly fitted or top-dose-only effect; inactive = no such curve, though single readings can be large or run the other way.

Experiment: qHTS assay for measurement of the activity of small molecule inhibitors on Zika virus induced Caspase-3 activity in human iPSC derived neural progenitor cells (hNPCs) (AID 1224857); note: nearly all actives have a fitted effect of over 65% in size
Conditions: hNPCs ZIKV-induced caspase-3/7, Caspase-Glo luminescence, 6 h; series mostly up to 45.7 µM
Procedure, shortened: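 Zika virus (2 FFU/cell) infection of human iPSC-derived NPCs, 6 h, following 1 h compound preincubation. Read-out: Caspase-Glo 3/7 luminescence.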

Compound | Potency | activity change, negative = inhibition
CCN(CC)CCNC(=O)COc1ccc(OC)cc1 | inactive | 
OCc1ccccn1 | inactive | 
CCCCCCCCCCCCCC(=O)OC(C)C | inactive | 
CC1(COc2ccc(CC3SC(=O)NC3=O)cc2)CCCCC1 (configuration not stated) | inactive | 
Cc1ccc(-c2ncc(Cl)cc2-c2ccc(S(C)(=O)=O)cc2)cn1 | inactive | 
Cc1ccccc1OCC(O)CO (configuration not stated) | inactive | 
CCCCC(CC)CN1CN(CC(CC)CCCC)CC(C)(N)C1 (configuration not stated) | inactive | 
CCOc1ccccc1C(N)=O | inactive | 
CN(Cc1ccc(C(C)(C)C)cc1)Cc1cccc2ccccc12 | inactive | 
COc1cc(O)c(C(=O)c2ccccc2)cc1S(=O)(=O)O | inactive | 
CCCCCCCCNC(C)C(O)c1ccc(SC(C)C)cc1 (configuration not stated) | inactive | 
CC[C@H](c1ccc(O)cc1)[C@@H](CC)c1ccc(O)cc1 | inactive | 
CCCCCCCC/C=C\CCCCCCCCN | inactive | 
CN1CCC(OC(c2ccccc2)c2ccccc2)CC1 | inactive | 
CCN(CC)CCOc1ccccc1C(=O)CCc1ccccc1 | inactive | 
CCc1oc2ccccc2c1C(=O)c1cc(Br)c(O)c(Br)c1 | inactive | 
CCOC(=O)[C@H](CCc1ccccc1)N[C@@H](C)C(=O)N1[C@H](C(=O)O)C[C@@H]2CCC[C@@H]21 | inactive | 
O=C1C(O)=C(O)C(=O)C(O)=C1O | inactive | 

Compound | Potency | activity change, negative = inhibition
CN(CCCN1c2ccccc2CCc2ccccc21)CC(=O)c1ccc(Cl)cc1 | inactive | 
CCOC(=O)c1c(N)sc2c1CCN(Cc1ccccc1)C2 | inactive | 
CN1CCN(c2c(F)cc3c(=O)c(C(=O)O)cn4c3c2SCC4)CC1 | inactive | 
COc1ccccc1N1CCN(CCCCNC(=O)c2ccc(-c3ccc(C(C)=O)cc3)cc2)CC1 | inactive | 
Nc1nc(-c2ccccc2)c(Br)c(=O)[nH]1 | inactive | 
C/C=C/C=N/NC(=O)c1ccncc1 | inactive | 
CCOc1cc(OCC)c(C(=O)CCC(=O)O)cc1OCC | inactive | 
CCN[C@@H]1C[C@H](N)[C@@H](OC2OC(CN)=CCC2N)[C@H](O)[C@H]1O[C@H]1OC[C@](C)(O)[C@H](NC)[C@H]1O (some centres not stated) |  | 22% [at 0.568 µM] (inactive)
O=C(O)Cc1csc(-c2ccc(Cl)cc2)n1 | inactive | 
Nc1nc(Cl)nc2c1ncn2[C@@H]1O[C@H](CO)[C@@H](O)[C@@H]1F | inactive | 
COP(=O)(OC)OC(c1ccc(Cl)cc1)P(=O)(OC)OC (configuration not stated) | inactive | 
O=[N+]([O-])c1cccc(S(=O)(=O)NCCNS(=O)(=O)c2cccc([N+](=O)[O-])c2)c1 | inactive | 
CCCN(CCc1cccs1)[C@H]1CCc2c(O)cccc2C1 | inactive | 
Nc1nc(N)c(-c2ccccc2)s1 | inactive | 
N#CCC(=O)NN | inactive | 
CCOC(=O)c1ccc(N)cc1 | inactive | 
CCN1CCCC(OC(=O)C(c2ccccc2)c2ccccc2)C1 (configuration not stated) | inactive | 
COc1cc(C)nc(-n2nc(C)cc2OC)n1 | inactive | 

Experiment: qHTS assay for measurement of the activity of small molecule inhibitors on Zika virus induced Caspase-3 activity in human astrocytoma cells (AID 1224859)
Conditions: SNB-19 ZIKV-induced caspase-3/7, luminescence, 6 h; series mostly up to 45.7 µM
Procedure, shortened: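 Caspase activation in ZIKV-infected SNB-19 cells (2 FFU/cell, 6 h) measured by Caspase-Glo 3/7 luminescence after 30 min RT; compound pre-incubated 1 h; normalised to uninfected and infected controls.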

Compound | outcome | activity change, negative = inhibition
CCN(CC)CCNC(=O)COc1ccc(OC)cc1 | inactive | 
OCc1ccccn1 | inactive | 
CCCCCCCCCCCCCC(=O)OC(C)C | inactive | 
CC1(COc2ccc(CC3SC(=O)NC3=O)cc2)CCCCC1 (configuration not stated) | inactive | 
Cc1ccc(-c2ncc(Cl)cc2-c2ccc(S(C)(=O)=O)cc2)cn1 | inactive | 
Cc1ccccc1OCC(O)CO (configuration not stated) | inactive | 
CCCCC(CC)CN1CN(CC(CC)CCCC)CC(C)(N)C1 (configuration not stated) | inactive | 
CCOc1ccccc1C(N)=O | inactive | 
CN(Cc1ccc(C(C)(C)C)cc1)Cc1cccc2ccccc12 | inactive | 
COc1cc(O)c(C(=O)c2ccccc2)cc1S(=O)(=O)O | inactive | 
CCCCCCCCNC(C)C(O)c1ccc(SC(C)C)cc1 (configuration not stated) | inactive | 
CC[C@H](c1ccc(O)cc1)[C@@H](CC)c1ccc(O)cc1 | inactive | 
CCCCCCCC/C=C\CCCCCCCCN | inactive | 
CN1CCC(OC(c2ccccc2)c2ccccc2)CC1 | inactive | 
CCN(CC)CCOc1ccccc1C(=O)CCc1ccccc1 | inactive | 
CCc1oc2ccccc2c1C(=O)c1cc(Br)c(O)c(Br)c1 | inactive | 
CCOC(=O)[C@H](CCc1ccccc1)N[C@@H](C)C(=O)N1[C@H](C(=O)O)C[C@@H]2CCC[C@@H]21 | inactive | 
O=C1C(O)=C(O)C(=O)C(O)=C1O | inactive | 

Compound | outcome | activity change, negative = inhibition
CN(CCCN1c2ccccc2CCc2ccccc21)CC(=O)c1ccc(Cl)cc1 | inactive | 
CCOC(=O)c1c(N)sc2c1CCN(Cc1ccccc1)C2 | inactive | 
CN1CCN(c2c(F)cc3c(=O)c(C(=O)O)cn4c3c2SCC4)CC1 | inactive | 
COc1ccccc1N1CCN(CCCCNC(=O)c2ccc(-c3ccc(C(C)=O)cc3)cc2)CC1 | inactive | 
Nc1nc(-c2ccccc2)c(Br)c(=O)[nH]1 | inactive | 
C/C=C/C=N/NC(=O)c1ccncc1 | inactive | 
CCOc1cc(OCC)c(C(=O)CCC(=O)O)cc1OCC | inactive | 
CCN[C@@H]1C[C@H](N)[C@@H](OC2OC(CN)=CCC2N)[C@H](O)[C@H]1O[C@H]1OC[C@](C)(O)[C@H](NC)[C@H]1O (some centres not stated) |  | 15.8% [at 0.568 µM] (inactive)
O=C(O)Cc1csc(-c2ccc(Cl)cc2)n1 | inactive | 
Nc1nc(Cl)nc2c1ncn2[C@@H]1O[C@H](CO)[C@@H](O)[C@@H]1F | inactive | 
COP(=O)(OC)OC(c1ccc(Cl)cc1)P(=O)(OC)OC (configuration not stated) | inactive | 
O=[N+]([O-])c1cccc(S(=O)(=O)NCCNS(=O)(=O)c2cccc([N+](=O)[O-])c2)c1 | inactive | 
CCCN(CCc1cccs1)[C@H]1CCc2c(O)cccc2C1 | inactive | 
Nc1nc(N)c(-c2ccccc2)s1 | inactive | 
N#CCC(=O)NN | inactive | 
CCOC(=O)c1ccc(N)cc1 | inactive | 
CCN1CCCC(OC(=O)C(c2ccccc2)c2ccccc2)C1 (configuration not stated) | inactive | 
COc1cc(C)nc(-n2nc(C)cc2OC)n1 | inactive | 
